# Among all 220,000 compounds or so, about 1,600 (0.73%) were called active. The full list was thinned out, with actives kept by preference. Values without a mark were called inactive.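 How the source made its calls: active means inhibition above about 70% (limit read from the data); inactive means the rest.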
# Biological target: 14-3-3 protein zeta/delta (Bos taurus) (UniProt P63103)
# Experiment: disruptors of 14-3-3 zeta phospho-Bad complex – biochemical, TR-FRET, bovine 14-3-3 zeta, primary screen (AID 781);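 further: 0% = full 14-3-3 plus peptide FRET controls and 100% = background without 14-3-3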
# Details: TR-FRET 14-3-3zeta/Dy647-pBad peptide displacement, 1 h; at 21.7 µM; hits give high values
# Chain of 14-3-3 protein zeta/delta (Bos taurus) (P63103 whole entry, looked up): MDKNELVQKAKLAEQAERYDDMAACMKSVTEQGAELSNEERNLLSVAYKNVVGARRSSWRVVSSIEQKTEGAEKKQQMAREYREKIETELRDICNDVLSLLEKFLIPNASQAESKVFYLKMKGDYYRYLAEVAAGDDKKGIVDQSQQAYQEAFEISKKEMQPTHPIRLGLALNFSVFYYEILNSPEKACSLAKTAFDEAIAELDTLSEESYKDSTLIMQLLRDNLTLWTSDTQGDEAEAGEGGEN
row,SMILES,inhibition
1,CC(C)CN1CCN(Cc2ccccc2C(F)(F)F)CC1CCO (stereo not given),-9.76%
2,Cc1ccsc1C(=O)C1CCCN(Cc2ccc(O)cc2)C1 (stereo not given),-11.4%
3,O=C(COc1ccc2ccccc2c1)N1CCN(Cc2ccncc2)CC1,87.2% (active)
4,Cc1ccc(-n2c(O)c(C=NCC3CCCO3)c(=O)[nH]c2=O)c(C)c1 (stereo not given),5.29%
5,CCCCC(=O)N/N=C/c1c(O)n(CCC2=CCCCC2)c(=O)[nH]c1=O,-15.6%
6,CN1CCN(Cc2ccc(OC(F)(F)F)cc2)CC1,78.5% (active)
7,Cc1cc(N2C(=O)C3CCCN3C2c2ccc(Cl)c(Cl)c2)no1 (stereo not given),5.89%
8,Fc1ccc(N2CCN(Cc3ccc4c(c3)OCO4)CC2)cc1,70.2% (active)
9,O=c1[nH]c(=O)n(CCc2ccc(F)cc2)c(O)c1/C=N/N1CCCCC1,-6.68%
10,O=c1[nH]c(=O)n(-c2ccccc2)c(O)c1C=NC12CN3CN(CN(C3)C1)C2,-5.55%
11,CC(C)Oc1cccc(C(=O)C2CCCN(C3CCOCC3)C2)c1 (stereo not given),-13%
12,COC(=O)N1C(c2ccccc2)C1c1ccccc1 (stereo not given),-6.04%
13,COc1ccc(CN2CCN(c3ccccc3F)CC2)c(OC)c1,52.2%
14,c1cc2c(cc1[C@H]1OC[C@H]3[C@@H]1CO[C@@H]3c1ccc3c(c1)OCO3)OCO2,-2.89%
15,Fc1cccc(F)c1CN1CCN(Cc2c(F)cccc2F)CC1,-4.69%
16,O=C1NC(=O)N(CCc2ccc(F)cc2)C(=O)/C1=C/C=C/c1ccccc1,4.29%
17,Cc1ccc(CN2CCCC(C(=O)c3ccc4c(c3)OCO4)C2)cc1C (stereo not given),-6.26%
18,CC(C)c1ccc(OCC(=O)N2CCN(C)CC2)c(Br)c1,3.12%
19,CCC1(C)CC(CCNCc2ccc(N(C)C)cc2)(c2ccc(F)cc2)CCO1 (stereo not given),-2.86%
20,O=C(Cc1ccccc1[N+](=O)[O-])N1CCN(Cc2ccc3c(c2)OCO3)CC1,-4.2%
21,CN1CCN(Cc2ccccc2C(F)(F)F)CC1,70.1% (active)
22,CN1CCN(C(=O)COc2ccc(C(C)(C)C)cc2Br)CC1,-3.25%
23,O=C(Cc1ccccc1)N1CCN(C2CCCCCC2)CC1,27.6%
24,COc1ccccc1CN1CCN(C(=O)Cc2ccccc2)CC1,75.5% (active)
25,Fc1ccc(C2N3CCCN23)cc1 (stereo not given),-6.34%
